# Source: PubChem
# Only some compounds are listed: those with a hit (about 12% of all), similar ones and a draw of the others.
# PLK1 PBD block = inhibitors of human PLK1 polo-box domain binding; P53350; actives 2.8% (n = 360,000); Plk1 PBD binding of FITC phosphopeptide, fluorescence polarization; Potency, µM, inactives show max response, negative = inhibition, hits mostly inhibitors; also: series mostly up to about 57 µM; nearly all actives have a fitted effect of over 65% in size
# Target sequence (P53350 whole entry, looked up, the tested form may be a part): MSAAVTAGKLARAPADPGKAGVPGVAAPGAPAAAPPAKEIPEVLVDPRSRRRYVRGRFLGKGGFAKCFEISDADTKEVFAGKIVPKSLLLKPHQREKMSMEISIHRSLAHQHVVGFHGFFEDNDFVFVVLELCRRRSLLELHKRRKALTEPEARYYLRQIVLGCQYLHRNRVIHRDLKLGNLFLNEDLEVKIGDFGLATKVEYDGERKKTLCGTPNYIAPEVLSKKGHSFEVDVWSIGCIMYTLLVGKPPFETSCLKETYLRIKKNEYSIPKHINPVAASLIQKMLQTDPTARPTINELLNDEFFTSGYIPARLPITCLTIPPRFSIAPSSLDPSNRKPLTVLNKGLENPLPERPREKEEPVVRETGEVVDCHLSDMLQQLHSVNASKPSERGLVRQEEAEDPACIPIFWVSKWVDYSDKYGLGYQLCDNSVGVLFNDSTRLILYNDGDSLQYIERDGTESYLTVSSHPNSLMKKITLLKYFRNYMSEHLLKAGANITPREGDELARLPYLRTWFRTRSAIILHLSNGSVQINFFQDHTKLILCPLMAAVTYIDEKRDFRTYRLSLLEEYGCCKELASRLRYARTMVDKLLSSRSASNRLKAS
# Gal4-VP16 FLuc = counter-screen for ROR gamma inhibitors: Gal4-VP16 reporter; actives 3.5% (n = 310,000); Drosophila S2 Gal4-VP16 UAS-luciferase, luminescence, 20 h; AID 2546; Potency, µM (titrated, usually from 53.6 µM), inactives show at the highest dose activity, negative = inhibition, usual class: inhibitors;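 also: Gal4-VP16 expression switched on by copper sulfate through the metallothionein promoter; nearly all actives have a fitted effect of over 50% in size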
# ALDH1A1 inh = ALDH1A1 (human) enzyme inhibition; Purified ALDH1A1, NADH fluorescence, propionaldehyde substrate; Potency, µM (series often up to 75.3 µM), inactives show top-dose activity, negative = inhibition, actives largely listed as inhibitors; actives 7.3% (n = 220,000); P00352; active = well fitted inhibition curve with a large enough effect, not every such curve was filed as active; inconclusive = small, poorly fitted or top-dose-only effect, or another doubt; inactive = no such curve, though single readings can be large or run the other way;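 also: plate controls were no enzyme wells and a reference inhibitor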
# RORg inh = ROR gamma (mouse) transcription inhibition; Potency, µM (titrated, usually from 53.6 µM), inactives show at the top dose activity change, negative = inhibition, usual class: inhibitors; actives 5.4% (n = 310,000); Drosophila S2 Gal4-RORgamma UAS-luciferase reporter, 20 h; also: nearly all actives have a fitted effect of over 60% in size
#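 Read-out: Photinus luciferase luminescence; inhibitors lower reporter signal. Insect Schneider cells with Gal4-ROR gamma fusion under metallothionein promoter, UAS reporter; 700 uM final copper sulfate induction, 20 hr, ambient temperature.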
# Sfp PPTase inh = Sfp phosphopantetheinyl transferase inhibition | Biochemical Sfp PPTase activity, qHTS | Potency, µM, for the others: largest response in the series, negative = inhibition, hits mostly inhibitors | Q9F4F7 | AID 1490 | actives 3.5% (n = 310,000);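 also: the enzyme is Sfp with the accession as filed and its product quenches rhodamine fluorescence; 0% = enzyme reaction without inhibitor and -100% = no enzyme wells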
#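 Sfp 15 nM + cpd, 15 min RT; start w/ rhodamine-CoA 5 uM, BHQ-2-YbbR 12.5 uM (final); 50 mM Hepes pH 7.6, 10 mM MgCl2, 0.01% NP-40, 0.01% BSA; read 525/598 nm at 0 and 30 min.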
# An asterisk follows results filed as active; u = inconclusive; x = no result given; [ ] = another dose, or the depositor's remark. Unless noted, calls follow the shape of the dose curve; as a rule, active = well fitted curve in the direction sought with a large enough effect; inconclusive = small, poorly fitted or top-dose-only effect, or another doubt; inactive = no such curve, though single readings can be large; an effect the other way counts as inactive or inconclusive. Unless noted, % is scaled to controls: 0 for no effect and ±100 for the full control effect; potency is read from the fitted curve at half-maximal effect.
SMILES,PLK1 PBD block,Gal4-VP16 FLuc,ALDH1A1 inh,RORg inh,Sfp PPTase inh
O=C(CN1C(=O)NC2(CCCC2)C1=O)N1CCN(S(=O)(=O)c2cc(Cl)ccc2Cl)CC1,-8.7%,x,x,x,x
NS(=O)(=O)c1ccc(CCNC(c2ccccc2)c2ccccc2)cc1,-5.1%,-3.1%,x,0.6%,13.5%
O=C(Nc1ccc(Cl)cc1)N(CCCN1CCOCC1)Cc1cccs1,-7.5%,4.4%,-9.1%,18.3%,-10.0%
COCc1n[nH]c(=S)n1-c1ccccc1,-13.4%,1.2%,1.3%,-11.2%,-20.0%
CN(C)CCNC(=O)c1ccc2nc([C@@H]3O[C@H](CO)[C@H](O)[C@H](O)[C@H]3O)[nH]c2c1,-1.5%,x,x,x,x
O=C(Nc1nc2ccccc2[nH]1)c1ccccc1O,-0.1%,6.31µM*,x,12.6µM*,12.4%
O=C(CSC1=NNC(c2ccccn2)S1)Nc1cccc(Cl)c1 (stereo not drawn),-22.9%,12.6µM*,x,3.55µM*,0.3%
CN1Cc2c(C(=O)OC(C)(C)C)ncn2-c2ccsc2C1=O,x,-4.0%,11.2µM*,10.9%,6.2%
CN1CCN(c2nc(-c3ccccc3C(F)(F)F)nc3ccccc23)CC1,x,2.6%,-6.0%,-17.6%,18.2%
CCC(=O)N1N=C(c2ccc(C)o2)CC1c1ccc(Br)cc1 (stereo not drawn),-25.7%,-8.9%,u,17.3%,50.1µM*
Cc1cc(OCc2n[nH]c(=S)n2-c2ccccc2)ccc1Cl,-26.9%,3.55µM*,x,2.51µM*,5.8%
CCOC(=O)C1=C(C)NC2=C(C(=O)c3ccccc32)C1c1cccc2ccccc12 (stereo not drawn),-6.6%,21.5%,x,26.2%,8.1%
O=C(NNC(=S)Nc1ccc(F)cc1)c1ccccc1OC(F)F,-20.5%,1.3%,u,2.82µM*,-3.0%
Clc1ccc(-c2nn3c(-c4ccncc4)nnc3s2)c(Cl)c1,x,-4.0%,10.5%,-20.7%,6.7%
CC(C)CCN1CCc2nc(-c3ccccc3)c3c(c2C1)COC(C)C3 (stereo not drawn),x,2.1%[10 µM],-16.6%[13.5 µM],6.0%[10 µM],-5.6%
O=C(Cc1cccc2ccccc12)N/N=C/C=C/c1cccc([N+](=O)[O-])c1,-2.6%,u,7.1%,12.6µM*,u
O=C(CN1C(=O)CCSc2ccccc21)Nc1ccc2c(c1)OCO2,-5.3%,-4.2%,-3.4%,28.5%,-1.5%
CC(=O)n1c(Cl)c(NC(=O)CCl)c2ccccc21,-6.7%,18.9%,22.4µM*,-28.7%,12.4%
COC(=O)Cn1cccc1C(=O)c1ccccc1,-11.5%,-1.4%,2.2%,u,14.6%
CN(C)c1ncc2ncc(=O)n(Cc3cccs3)c2n1,x,-6.2%,u,u,1.2%
N#CCCN(Cc1cccnc1)C(=S)NC1CC2C=CC1C2 (stereo not drawn),-7.3%,-1.0%,9.3%,6.2%,19.1%
CSc1nsc(/C=C/Nc2ccc(C)c(C)c2)c1C#N,2.5%,-5.1%,14.1µM*,44.1%,2.1%
COC(C(=O)Nc1cccc([N+](=O)[O-])c1)c1ccccc1 (stereo not drawn),-7.3%,-1.6%,20µM*,14.1%,1.7%
O=C(CCCN1C(=O)/C(=C/c2ccccc2Cl)SC1=S)Nc1ccccn1,-1.7%,u,-1.8%,1.78µM*,-11.8%
COc1ccccc1Cc1c(C2CCCCC2)nc2cc(C)c(Br)c(C)n12,-2.9%,x,x,x,x
CCOc1ccccc1C(=O)N(Cc1ccc(C)o1)C1CCS(=O)(=O)C1 (stereo not drawn),18.9µM*,-2.4%,x,-26.2%,-2.2%
O=C(CCn1c(=O)c2ccccc2n(CC(=O)NCCC2=CCCCC2)c1=O)NCc1ccco1,-6.0%,13.1%,15.8µM*,6.1%,u
Cc1ccc(C(=O)CC(=O)c2ccccc2)cc1,-6.8%,u,x,11.2µM*,6.7%
COc1ccc(N=Nc2n(C)c3ccccc3[n+]2C)cc1,x,2µM*,x,1.12µM*,50.1µM*
CCOC(=O)CSc1nc2cc(C(=O)NCC3CCCO3)ccc2c(=O)n1Cc1ccco1 (stereo not drawn),2.8%,-7.5%,u,14.4%,6.8%
